Consider 20 compounds from PubChem BioAssay.

The nature of test [1]: antimalarial activity against Dd2 strain (AID 2302;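 active means growth inhibition above 50% at the single 2 µM test dose, taken to imply half-maximal potency below 2 µM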;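 further: 0% = DMSO untreated growth and 100% = chloroquine plus artemisinin killed control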). Particulars: P. falciparum Dd2 in RBCs, LDH growth readout, 72 h; at 2 µM; hits give high values.
Test [2] is described as follows: human hepatoma cell viability loss – ATP luminescence, cytotoxicity control for P. falciparum antimalarial project, primary screen (AID 2303;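 active means inhibition above 50%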;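 further: 0% = DMSO wells and 100% = digitonin-killed cells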). Particulars: HepG2 viability, 24-48 h, at 10 µM, hits give high values.
Test [3] addresses L-lactate dehydrogenase (Plasmodium falciparum (isolate CDC / Honduras)) (UniProt Q27743). Description: PfLDH activity inhibition – cell lysate, 3D7 strain, counter-screen for P. falciparum growth inhibition project (AID 2304).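 Further: 0% = vehicle and 100% = reference inhibitor.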 Particulars: P. falciparum 3D7 crude extract, LDH APAD/NBT absorbance; at 2 µM; hits give high values.
The nature of test [4]: inhibition of 3D7 malaria parasite growth – strain 3D7 (AID 2306).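 Further: 0% = DMSO wells and 100% = chloroquine plus artemisinin control wells.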 Particulars: P. falciparum 3D7 erythrocytic growth, LDH absorbance, 72 h; at 2 µM; hits give high values.
Test [5] deals with Calcium-dependent protein kinase 1 (Plasmodium falciparum (isolate 3D7)) (UniProt P62344). The test can be described thus: PfCDPK1 kinase inhibitors, biochemical, TCAMS library (AID 1159585; cut-off not given, nearly all actives have IC50 up to about 0.98 µM;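 further: inhibitors leave more ATP so luminescence rises with inhibition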). Particulars: recombinant PfCDPK1, Kinase-Glo ATP depletion luminescence. A general note: Kinase-Glo reads ATP consumption through a luciferase reaction.
Test [6] concerns the target Plasmodium falciparum protein kinase 6 (PK6, PF3D7_1337100) (UniProt Q8IDW1). The test can be described thus: PfPK6 kinase inhibitors, biochemical, TCAMS library (AID 1159586). Particulars: recombinant PfPK6, Kinase-Glo ATP depletion luminescence.
Test [7] addresses Protein kinase 7 (PK7), Plasmodium falciparum 3D7 (PF3D7_0213400) (UniProt Q7YTF7). The test can be described thus: inhibition of Plasmodium PK7 catalytic activity – biochemical, TCAMS antimalarial set, Kinase-Glo luminescence (AID 1159587). Particulars: recombinant PfPK7, Kinase-Glo ATP depletion luminescence.
In test [8] the target is Calcium-dependent protein kinase 4 (Plasmodium falciparum (isolate 3D7)) (UniProt Q8IBS5). Description: PfCDPK4 kinase inhibitors, biochemical, TCAMS library (AID 1159588; cut-off not given, nearly all actives have IC50 up to about 0.91 µM). Particulars: recombinant PfCDPK4, Kinase-Glo ATP depletion luminescence.

Values without a mark were called inactive. For some of these results: Entries with a potency or affinity are not part of this list. Activity calls are given as the source filed them. Unless noted, how the calls were made is not given here.

Chain of Calcium-dependent protein kinase 4 (Plasmodium falciparum (isolate 3D7)) (Q8IBS5 whole entry, looked up): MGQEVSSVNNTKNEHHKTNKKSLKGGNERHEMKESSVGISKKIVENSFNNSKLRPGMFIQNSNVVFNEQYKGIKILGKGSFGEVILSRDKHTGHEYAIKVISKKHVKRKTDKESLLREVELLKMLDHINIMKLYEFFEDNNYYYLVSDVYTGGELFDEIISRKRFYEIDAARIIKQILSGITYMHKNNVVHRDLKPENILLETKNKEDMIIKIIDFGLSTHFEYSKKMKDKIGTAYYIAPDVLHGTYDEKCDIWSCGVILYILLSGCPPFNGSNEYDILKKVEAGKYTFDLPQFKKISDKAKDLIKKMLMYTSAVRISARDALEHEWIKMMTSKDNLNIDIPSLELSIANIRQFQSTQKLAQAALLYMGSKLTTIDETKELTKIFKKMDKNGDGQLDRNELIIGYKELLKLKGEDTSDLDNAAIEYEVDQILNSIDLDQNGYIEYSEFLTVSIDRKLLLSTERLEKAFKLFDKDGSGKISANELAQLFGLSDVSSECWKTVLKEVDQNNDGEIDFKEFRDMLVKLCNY
Chain of L-lactate dehydrogenase (Plasmodium falciparum (isolate CDC / Honduras)) (Q27743 whole entry, looked up): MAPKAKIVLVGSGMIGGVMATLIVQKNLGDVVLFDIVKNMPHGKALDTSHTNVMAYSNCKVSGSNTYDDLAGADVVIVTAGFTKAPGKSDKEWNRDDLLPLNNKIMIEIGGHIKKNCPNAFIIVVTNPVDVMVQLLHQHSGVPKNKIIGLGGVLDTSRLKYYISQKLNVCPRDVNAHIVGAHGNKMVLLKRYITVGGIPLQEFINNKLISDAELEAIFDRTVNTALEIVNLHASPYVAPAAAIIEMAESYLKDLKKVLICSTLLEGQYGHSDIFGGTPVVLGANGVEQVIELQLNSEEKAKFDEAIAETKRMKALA
Chain of Plasmodium falciparum protein kinase 6 (PK6, PF3D7_1337100) (Q8IDW1 1-305): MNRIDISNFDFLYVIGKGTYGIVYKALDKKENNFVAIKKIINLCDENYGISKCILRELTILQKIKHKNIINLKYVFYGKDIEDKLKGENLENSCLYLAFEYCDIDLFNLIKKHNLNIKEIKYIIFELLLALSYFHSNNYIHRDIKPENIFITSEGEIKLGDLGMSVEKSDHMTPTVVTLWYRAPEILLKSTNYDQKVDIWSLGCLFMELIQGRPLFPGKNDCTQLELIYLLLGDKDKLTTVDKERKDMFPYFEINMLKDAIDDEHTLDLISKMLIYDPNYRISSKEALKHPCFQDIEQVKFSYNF
Chain of Calcium-dependent protein kinase 1 (Plasmodium falciparum (isolate 3D7)) (P62344 whole entry, looked up): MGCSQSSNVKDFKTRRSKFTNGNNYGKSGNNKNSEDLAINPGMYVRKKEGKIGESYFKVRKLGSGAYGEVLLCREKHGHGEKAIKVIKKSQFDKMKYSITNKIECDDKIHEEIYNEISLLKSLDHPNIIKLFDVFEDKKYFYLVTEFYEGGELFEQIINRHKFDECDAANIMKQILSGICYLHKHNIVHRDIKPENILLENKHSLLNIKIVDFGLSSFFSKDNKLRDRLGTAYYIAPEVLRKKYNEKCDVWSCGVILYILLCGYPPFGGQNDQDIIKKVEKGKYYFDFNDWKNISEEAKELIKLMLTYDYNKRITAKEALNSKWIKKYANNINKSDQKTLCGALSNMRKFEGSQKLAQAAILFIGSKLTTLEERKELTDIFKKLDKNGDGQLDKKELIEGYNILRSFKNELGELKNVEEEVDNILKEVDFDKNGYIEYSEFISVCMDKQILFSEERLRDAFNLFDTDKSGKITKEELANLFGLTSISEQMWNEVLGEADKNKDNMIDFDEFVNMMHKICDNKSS
Chain of Protein kinase 7 (PK7), Plasmodium falciparum 3D7 (PF3D7_0213400) (Q7YTF7 1-343): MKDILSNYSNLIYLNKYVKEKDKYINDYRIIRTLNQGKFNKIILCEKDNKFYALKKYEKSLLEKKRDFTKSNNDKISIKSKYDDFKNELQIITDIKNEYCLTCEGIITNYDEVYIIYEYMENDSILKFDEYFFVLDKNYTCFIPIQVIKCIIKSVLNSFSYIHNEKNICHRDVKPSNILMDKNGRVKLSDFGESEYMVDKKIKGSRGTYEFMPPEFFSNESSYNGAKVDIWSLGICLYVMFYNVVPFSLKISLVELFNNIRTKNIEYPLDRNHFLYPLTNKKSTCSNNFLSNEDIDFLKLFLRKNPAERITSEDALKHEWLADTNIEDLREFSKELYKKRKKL

Take `C[C@H](Cc1ccc(OCCCCCCCOc2ccc(C[C@@H](C)NC[C@H](O)c3cccc(Cl)c3)cc2)cc1)NC[C@H](O)c1cccc(Cl)c1`: the growth inhibition in test [1] was 97% (active); in test [4], 99% (active). Besides, the inhibition is 99% (active) in test [2] and -6% in test [3]. In addition, the outcome in test [5], in test [6], in test [7] and in test [8] was inactive.

Take `CCNc1cc(C(=O)N[C@@H](Cc2ccccc2)[C@H](O)CN[C@H]2CCc3ccccc32)cc(N2CCCC2=O)c1`: the growth inhibition in test [1] is 99% (active); in test [4], 98% (active). In addition, the inhibition in test [2] was 8%; in test [3], 3%. Also, the result in test [5], in test [6], in test [7] and in test [8] was inactive.

As to `COc1ccc2nc(C)cc(NCc3cccc4ccccc34)c2c1`, the growth inhibition in test [1] is 72% (active); in test [4], 102% (active). The inhibition in test [2] is 28%; in test [3], -7%. For the same compound, the result in test [5], in test [6], in test [7] and in test [8] was inactive.

`CC(=O)c1c[nH]c(C(=O)Nc2ccc(-c3cn4ccccc4n3)cc2)c1`: the figures for the growth inhibition in test [1] and in test [4] were 95% (active) and 98% (active), respectively. For the same compound, the inhibition was 20% in test [2] and 4% in test [3]. In addition, the outcome in test [5], in test [6], in test [7] and in test [8] was inactive.

As to `Cc1cc(NN=Cc2ccccc2Cl)c2cc(C(F)(F)F)ccc2n1`, the figures for the growth inhibition in test [1] and in test [4] were 75% (active) and 100% (active), respectively. Moreover, the inhibition in test [2] and in test [3] was -4% each time. Also, the result in test [5], in test [6], in test [7] and in test [8] was inactive.

On to `CCc1cn2c3c(cc(C(=O)N[C@@H](Cc4cccc(F)c4)[C@H](O)CNC4CCOCC4)cc13)N(C)S(=O)(=O)CC2`, for which the growth inhibition in test [1] and in test [4] was 97% (active) throughout. The inhibition in test [2] and in test [3] was -2% in each case. Also, the result in test [5], in test [6], in test [7] and in test [8] was inactive.

With `CC(C)(C)c1ccc(N2C(N)=NC(N)=NC2(C)C)cc1Cl`, the growth inhibition was 3% in test [1] and 94% (active) in test [4]. For the same compound, the figures for the inhibition in test [2] and in test [3] were 51% (active) and -5%, respectively. For the same compound, the outcome in test [5], in test [6], in test [7] and in test [8] was inactive.

On to `N#Cc1cccc(Nc2nccc(Nc3ccc(Oc4ccccc4)cc3)n2)c1`, for which the growth inhibition was 17% in test [1] and 94% (active) in test [4]. Also, the inhibition was 12% in test [2] and -6% in test [3]. In addition, the result in test [5], in test [6], in test [7] and in test [8] was inactive.

`CCn1ncc(Cl)c1CN(C)S(=O)(=O)c1ccc2ccccc2c1`: the growth inhibition in test [1] was 91% (active); in test [4], 101% (active). Moreover, the figures for the inhibition in test [2] and in test [3] were 16% and -2%, respectively. In addition, the outcome in test [5], in test [6], in test [7] and in test [8] was inactive.

With `NC(N)=NN=CC(=O)Nc1ccc(Br)cc1`, the values for the growth inhibition in test [1] and in test [4] were 1% and 100% (active), respectively. In addition, the inhibition was 5% in test [2] and 0% in test [3]. Moreover, the outcome in test [5], in test [6], in test [7] and in test [8] was inactive.

For `CN(C)c1ccc(CN2CCCCC(NC(=O)c3cc(-c4ccccc4F)cs3)C2)cc1` (stereo not given), the growth inhibition was 28% in test [1] and 100% (active) in test [4]. Also, the inhibition in test [2] was 13%; in test [3] it was 5%. For the same compound, the result in test [5], in test [6], in test [7] and in test [8] was inactive.

On to `COc1cccc(-c2cc(C(=O)NC3CCC(N4CCC(c5ccccc5C)CC4)CC3)[nH]n2)c1` (stereo not given), for which the growth inhibition is 58% (active) in test [1] and 99% (active) in test [4]. Moreover, the inhibition in test [2] was 60% (active); in test [3], -2%. The result in test [5], in test [6], in test [7] and in test [8] was inactive.

Take `NS(=O)(=O)c1cccc(-c2ccc3nccc(-c4cccc(S(N)(=O)=O)c4)c3c2)c1`: the growth inhibition in test [1] was 99% (active); in test [4], 98% (active). The inhibition in test [2] was 40%; in test [3], 4%. The outcome in test [5], in test [6], in test [7] and in test [8] was inactive.

Turning to `CCc1cn2c3c(cc(C(=O)N[C@@H](Cc4cccc(Cl)c4)[C@H](O)CNC4CCOCC4)cc13)N(C)S(=O)(=O)CC2`, the growth inhibition in test [1] and in test [4] was 98% (active) in each case. Besides, the inhibition in test [2] was 2%; in test [3], -1%. In addition, the result in test [5], in test [6], in test [7] and in test [8] was inactive.

For the compound `CCN(CC)CCN(CCN(CC)CC)c1ccc2c(c1)Sc1c(Cl)ccc(Cl)c1S2`, the growth inhibition in test [1] is 94% (active); in test [4], 98% (active). The inhibition is 31% in test [2] and -5% in test [3]. Further, the result in test [5], in test [6], in test [7] and in test [8] was inactive.

In the case of `Cc1ccccc1CNc1noc(-c2sccc2Br)n1`, the growth inhibition in test [1] is 88% (active); in test [4] it was 99% (active). Besides, the inhibition was -2% in test [2] and -3% in test [3]. The result in test [5], in test [6], in test [7] and in test [8] was inactive.

Consider `O=C(/C=C/c1ccc(Cl)c(Cl)c1)NCC[C@@H]1C[C@H]1CCN1CCC(c2c[nH]c3ccccc23)CC1`, for which the growth inhibition in test [1] was 22%; in test [4], 96% (active). The inhibition in test [2] was 98% (active); in test [3], -8%. Further, the result in test [5], in test [6], in test [7] and in test [8] was inactive.

As to `CCOC(=O)c1ccc(N(CCCN(CCCN(c2ccc(C(=O)OCC)cc2)S(=O)(=O)c2ccc(C)cc2)CCc2ccc(O)cc2)S(=O)(=O)c2ccc(C)cc2)cc1`, the growth inhibition is 74% (active) in test [1] and 96% (active) in test [4]. The inhibition was -11% in test [2] and -1% in test [3]. Besides, the result in test [5], in test [6], in test [7] and in test [8] was inactive.

In the case of `CC(C)Cn1c(Sc2ccc(C#N)c([N+](=O)[O-])c2)nnc1-c1cccs1`, the growth inhibition was 32% in test [1] and 90% (active) in test [4]. The inhibition in test [2] was 9%; in test [3], 5%. Also, the result in test [5], in test [6], in test [7] and in test [8] was inactive.

For the compound `COc1ccc(C2C(C(=O)Nc3ccc(C)cc3Br)c3ccccc3C(=O)N2C)cc1` (stereo not given), the growth inhibition in test [1] was 2%; in test [4] it was 96% (active). Further, the inhibition in test [2] is 4%; in test [3] it was 6%. Moreover, the outcome in test [5], in test [6], in test [7] and in test [8] was inactive.

What is called inhibition is the relative decrease from the control value, in per cent.
